Assay outcomes from PubChem.
ALDH1A1 inh = qHTS Assay for Inhibitors of Aldehyde Dehydrogenase 1 (ALDH1A1); Aldehyde dehydrogenase 1A1 (Homo sapiens), P00352; Purified ALDH1A1, NADH fluorescence, propionaldehyde substrate; Potency, µM (highest dose often 75.3 µM), for the others: at the top dose activity, negative = inhibition, usual class: inhibitors; hit rate 7.3% among 220,000;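 further: potency means the concentration at half of the fitted maximal effect; plate controls were no enzyme wells and a reference inhibitor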
Target sequence (P00352 whole entry, looked up): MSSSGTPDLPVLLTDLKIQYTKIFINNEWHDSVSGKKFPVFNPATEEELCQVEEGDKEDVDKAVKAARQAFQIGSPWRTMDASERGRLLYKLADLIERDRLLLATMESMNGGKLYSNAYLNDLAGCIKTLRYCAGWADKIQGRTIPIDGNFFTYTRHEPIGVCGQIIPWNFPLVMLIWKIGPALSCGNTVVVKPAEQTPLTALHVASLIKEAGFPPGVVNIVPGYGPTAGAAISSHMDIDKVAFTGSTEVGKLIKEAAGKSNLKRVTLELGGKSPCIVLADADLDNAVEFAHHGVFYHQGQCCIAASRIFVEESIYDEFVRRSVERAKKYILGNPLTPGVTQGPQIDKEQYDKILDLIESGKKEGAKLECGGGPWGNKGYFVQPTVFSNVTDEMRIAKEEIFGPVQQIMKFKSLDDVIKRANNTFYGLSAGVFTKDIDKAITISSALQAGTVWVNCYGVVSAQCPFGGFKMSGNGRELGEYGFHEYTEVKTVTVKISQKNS
PNC inhibitor = High Content Assay for Compounds that inhibit the Assembly of the Perinucleolar Compartment | PC3M PTB-GFP, PNC prevalence imaging, 16 h; active compounds read low | activity change (PNC), negative = inhibition, % at 10 µM | hit rate 3.1% among 140,000;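 active means readout at or below -70, meaning at least 70% loss of cells showing the perinucleolar compartment, a nuclear body marking cancer cells; inconclusive means readout between -30 and a set limit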;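 further: plate controls were DMSO wells for no effect and camptothecin positive control wells for full effect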
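PC3M cells stably expressing PTB-GFP, 750–1000 cells/well, treated 16 h at 37 °C with compound (23 nl of library stock), in duplicate. After paraformaldehyde fixation and Hoechst stain, imaged at 20x; PNC prevalence scored by image analysis.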
HPGD block = qHTS Assay for Inhibitors of HPGD (15-Hydroxyprostaglandin Dehydrogenase). Potency, µM, for the others: at the top dose activity change, negative = inhibition, hits mostly inhibitors. purified HPGD, NADH fluorescence kinetic, PGE2 substrate. hit rate 4.3% among 150,000; further: potency means the concentration at half of the fitted maximal effect
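NADH formation kinetics: reaction with 30 uM PGE2 and 1 mM NAD+ (final), 20 nM enzyme, Tris-HCl pH 8 with Tween 20, after 15 min compound preincubation at room temperature. Fluorescence change, last versus first of five reads.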
Starred values were filed as active, the others as inactive; [ ] = remark or other dose. Most compounds without a hit are left out; they make up all but 11% or so of the library. Unless noted, the call rests on the fitted dose curve; in most records, active means well fitted inhibition curve with a large enough effect (not every such curve was filed as active); inconclusive means small, poorly fitted or top-dose-only effect, or another doubt; inactive means no such curve, though single readings can be large or run the other way. Unless noted, on the % scale 0 is the no-effect control and ±100 the full control effect.

What do the screens show for `O=C(COC(=O)c1nc(Cl)ccc1Cl)c1ccc(Cl)s1`?
ALDH1A1 inh: inconclusive; PNC inhibitor: 27; HPGD block: -27%

What do the screens show for `CCCOc1ccc(-c2nnn(CC(=O)c3c[nH]c4ccccc34)n2)cc1`?
ALDH1A1 inh: 9%; PNC inhibitor: 75; HPGD block: -14%

What do the screens show for `Cn1cc(C(=O)CCl)c2ccccc21`?
ALDH1A1 inh: 0.063µM*

What do the screens show for `O=C(CCCC(=O)N1CCc2ccccc21)N1CCc2ccccc21`?
ALDH1A1 inh: 10%; PNC inhibitor: 4; HPGD block: -8%

What do the screens show for `COc1cccc(NC(=S)NCc2ccc3c(c2)cc(C)n3C)c1`?
ALDH1A1 inh: -5%

Results for CCOC(=O)c1sc(N)c(C#N)c1CSc1nnc(C2CCCCC2)n1N ?
ALDH1A1 inh: inconclusive; PNC inhibitor: 27; HPGD block: -7%

How did Cc1cccc(/C=C(\C(=O)C(=O)O)c2ccc3ccccc3n2)c1 do in these assays?
ALDH1A1 inh: 7.9µM*

What do the screens show for `O=C(Cn1c(-c2ccccc2)noc1=O)NCc1ccccc1`?
ALDH1A1 inh: 12%; PNC inhibitor: inconclusive

Results for COC(=O)c1cc2cc(NS(=O)(=O)c3ccc(C)cc3)ccc2s1 ?
ALDH1A1 inh: -1%; PNC inhibitor: -100*; HPGD block: -15%

What do the screens show for `COCCN(C(=O)CCC(=O)Nc1ccccn1)C(C(=O)NC1CCCC1)c1ccc(OC)cc1` (stereo unspecified)?
ALDH1A1 inh: 2%; PNC inhibitor: -5; HPGD block: 3%

What do the screens show for `C[C@]12C=CC(=O)C=C1CCC1C2C(O)C[C@]2(C)C1CC[C@]2(O)C(=O)CO` (stereo partly specified)?
ALDH1A1 inh: 1%; HPGD block: -6%

How did O=C(c1ccccc1Cl)N1CCC(c2nc3c(nnn3Cc3ccco3)c(=O)[nH]2)CC1 do in these assays?
ALDH1A1 inh: 28µM*; PNC inhibitor: 4; HPGD block: 14µM*

Results for Cc1cccc(NC(=O)CN2C(=O)N/C(=C/c3ccc(C)o3)C2=O)c1 ?
ALDH1A1 inh: 10µM*; PNC inhibitor: -1; HPGD block: -24%

What do the screens show for `Nc1ccc2nc[nH]c2c1`?
ALDH1A1 inh: -3%

Results for O=C(O)c1cnn2c(-c3ccc(F)cc3)ccnc12 ?
ALDH1A1 inh: -5%

How did Cc1ccc(OCC(=O)N2CCN(c3ccc([N+](=O)[O-])c(N4CCOCC4)c3)CC2)cc1 do in these assays?
ALDH1A1 inh: -15%; PNC inhibitor: 14; HPGD block: -7%

Results for Cc1cc(SCC(=O)c2cc(C)n(C)c2C)nc2ccccc12 ?
ALDH1A1 inh: -13%; PNC inhibitor: inconclusive; HPGD block: -20%

What do the screens show for `CN1CCN/C1=C(/C(Cl)=C(Cl)Cl)[N+](=O)[O-]`?
ALDH1A1 inh: 4%

Results for O=C1[C@H]2[C@@H](C(=O)N1c1cccc3ccccc13)C1(C(=O)c3ccccc3C1=O)N1CCC[C@@H]21 ?
ALDH1A1 inh: 11µM*; PNC inhibitor: inconclusive; HPGD block: -13%

What do the screens show for `c1nnc(NC2=NCCC2)s1`?
ALDH1A1 inh: -1%; PNC inhibitor: -111*; HPGD block: -13%

Results for O=C(N/N=C\C=C\c1ccco1)c1cc(-c2ccc3ccccc3c2)n[nH]1 ?
ALDH1A1 inh: 0%; PNC inhibitor: 5; HPGD block: 32µM*

Results for CC(=O)c1cc(OC(=O)N2CCOCC2)ccc1OC(=O)N1CCOCC1 ?
ALDH1A1 inh: -3%; PNC inhibitor: inconclusive; HPGD block: -8%

What do the screens show for `S=C(Nc1ccccc1Cl)NC1CCN(Cc2ccccc2)CC1`?
ALDH1A1 inh: inconclusive; PNC inhibitor: inconclusive; HPGD block: -7%

How did CCc1nc(N2CCN(Cc3ccc4c(c3)OCO4)CC2)c2oc3ccccc3c2n1 do in these assays?
ALDH1A1 inh: inconclusive; PNC inhibitor: 86; HPGD block: inconclusive

Results for NCCC(=O)N[C@@H](Cc1cnc[nH]1)C(=O)O ?
ALDH1A1 inh: 0%; HPGD block: -10%

What do the screens show for `O=C(/C=C/c1ccc(O)c(O)c1)O[C@@H]1C[C@@](O)(C(=O)O)C[C@H](O)[C@@H]1O`?
ALDH1A1 inh: inconclusive; HPGD block: -14%

Results for COC(=O)c1cccc(NS(=O)(=O)c2ccc(OC)cc2)c1C ?
ALDH1A1 inh: -13%; PNC inhibitor: inconclusive; HPGD block: -18%

Results for O=C1C2C(C(=O)N1CCc1ccccc1)C1C=CC2C12CC2 (stereo unspecified) ?
ALDH1A1 inh: inconclusive; PNC inhibitor: -23; HPGD block: -2%
